# According to publication PMC10726135, “HNF4α isoforms regulate the circadian balance between carbohydrate and lipid metabolism in the liver”:
# Over roughly 18,000 sequences, “log2 normalized intensity” has its median near 0.39; the highest 2% begin near 6.6. The sample holds the highest values, similar sequences and a random draw of the others, so the mix is not that of the screen.
# Biological target: T1, HNF4alpha2 (COS-7 nuclear extract) (Homo sapiens, UniProt P41235 1-474)
# T1 sequence: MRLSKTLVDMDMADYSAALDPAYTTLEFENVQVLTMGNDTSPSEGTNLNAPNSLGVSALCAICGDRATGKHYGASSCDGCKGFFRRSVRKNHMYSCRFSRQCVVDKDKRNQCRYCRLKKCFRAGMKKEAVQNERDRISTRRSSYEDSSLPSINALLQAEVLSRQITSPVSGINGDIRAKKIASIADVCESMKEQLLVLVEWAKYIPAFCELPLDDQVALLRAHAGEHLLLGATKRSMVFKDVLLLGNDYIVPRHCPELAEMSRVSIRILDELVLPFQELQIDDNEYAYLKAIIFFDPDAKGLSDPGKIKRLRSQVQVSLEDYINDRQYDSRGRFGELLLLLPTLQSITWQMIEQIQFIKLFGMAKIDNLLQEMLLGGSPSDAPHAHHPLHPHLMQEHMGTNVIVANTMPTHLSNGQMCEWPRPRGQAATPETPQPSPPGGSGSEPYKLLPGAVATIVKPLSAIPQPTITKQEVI
# Assay: protein-binding microarray; COS-7 nuclear extract on double-stranded Agilent 4x180k PBM; binding buffer, salt, pH and temperature not given in the material; high values mean tight binding
# Conditions: chain copies: 2; label: 3' end of strand 1 on the slide; dsDNA, one strand shown
# How it was run: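 A custom Agilent SurePrint G3 4x180k array, spotted in quadruplicate with ~44,000 test sequences as ~60-nt oligonucleotides made double-stranded, was incubated with nuclear extracts. The extracts came from COS-7 cells transiently transfected by CaPO4 with a human HNF4α isoform expression vector. Bound HNF4α was imaged on an Agilent G2565CA scanner at 2-µm resolution, and the binding signal was taken as Agilent software's background-corrected, normalized gProcessedSignal.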
row,Sequence,binding signal
1,GGATCCCATTCATGTGGGTCAACAGACAAAGCCTAGGGAGATTAGAGTATCGGTCGA,0.575 log2 normalized intensity
2,GGCTAGGGCAAAGATCAAACATACAGTAAAGCCTAGGGAGATTAGAGTATCGGTCGA,1.77 log2 normalized intensity
3,CCGTCCTGTCCTGGACTTTCCTTTGTTGGGGCCTAGGGAGATTAGAGTATCGGTCGA,2.3 log2 normalized intensity
4,GAGTACTTGGACTTTAACCTTTAGATTACTGCCTAGGGAGATTAGAGTATCGGTCGA,7.31 log2 normalized intensity
5,TTCTGATCTTTGACCTCTCCAGGGTCCTTGGCCTAGGGAGATTAGAGTATCGGTCGA,4.73 log2 normalized intensity
6,GAATTTCATTTTGCTCTTTGTTCAGATACAGCCTAGGGAGATTAGAGTATCGGTCGA,1.33 log2 normalized intensity
7,GACCAGTCTGCCTGACTCCAGAGTCCAAACGCCTAGGGAGATTAGAGTATCGGTCGA,2.77 log2 normalized intensity
8,CCCCCACACCATTAGAGAACATGTACTTTGGCCTAGGGAGATTAGAGTATCGGTCGA,3.32 log2 normalized intensity
9,CTAATGGAGAGGATGGGGACAAAGGTCAAGGCCTAGGGAGATTAGAGTATCGGTCGA,7.24 log2 normalized intensity
10,CAAAGGGTCAAGTTCAGATCCTGGCCATGCGCCTAGGGAGATTAGAGTATCGGTCGA,0.748 log2 normalized intensity
11,AGATACAGGTCAGACCCTGGAATTCCAGAAGCCTAGGGAGATTAGAGTATCGGTCGA,-0.969 log2 normalized intensity
12,GCTAGGTGGCGGGCTGGCTCAGGACAGGTGGCCTAGGGAGATTAGAGTATCGGTCGA,0.0816 log2 normalized intensity
13,CAGGGGTCATCAGATAGATGGTCAGTGAACGCCTAGGGAGATTAGAGTATCGGTCGA,1.44 log2 normalized intensity
14,GAAGATCGCAGACTTTGGACTCTGCAAGGAGCCTAGGGAGATTAGAGTATCGGTCGA,5.8 log2 normalized intensity
15,GGTGAGGGTTACAGGTGGACAAACAGGCTGGCCTAGGGAGATTAGAGTATCGGTCGA,-0.829 log2 normalized intensity
16,AGCAATGTTTCTTGTCCAGGGACTTTGAACGCCTAGGGAGATTAGAGTATCGGTCGA,5.74 log2 normalized intensity
17,ATGACCTTTGAGCAATAGGAAATGGGAGGGGCCTAGGGAGATTAGAGTATCGGTCGA,2.34 log2 normalized intensity
18,CAGTCTAGAATCTGCAGCCCCTTTTGGAATGCCTAGGGAGATTAGAGTATCGGTCGA,2.02 log2 normalized intensity
19,TTGACCTTCTCTGTTAACCCTTTGCAGCCCGCCTAGGGAGATTAGAGTATCGGTCGA,2.61 log2 normalized intensity
20,GTTAAGTGAGTGGACTTTGGTCCTGGTCAGGCCTAGGGAGATTAGAGTATCGGTCGA,6.52 log2 normalized intensity
21,GGGGCCCCATCGACCTTTGCTCCCGACTCTGCCTAGGGAGATTAGAGTATCGGTCGA,8.11 log2 normalized intensity
22,CTGCCCTTTGGAACCTGCCCTCTGTCCCATGCCTAGGGAGATTAGAGTATCGGTCGA,4.15 log2 normalized intensity

row,Sequence,binding signal
1,CGTCCGTCACCCCTTTCTTTGATTAGGAAAGCCTAGGGAGATTAGAGTATCGGTCGA,1.54 log2 normalized intensity
2,GGACCGCAGGGGGCTCCCGGACCCTGACTCGCCTAGGGAGATTAGAGTATCGGTCGA,0.458 log2 normalized intensity
3,CCCAGGGACTTTGGCCTTACTTGGCCTGTTGCCTAGGGAGATTAGAGTATCGGTCGA,2.62 log2 normalized intensity
4,CACCCCCATCTATGCACTCTCACCTTGGGGGCCTAGGGAGATTAGAGTATCGGTCGA,0.591 log2 normalized intensity
5,GTAACCTCAAAGGAGGTCAGAACTGTGGACGCCTAGGGAGATTAGAGTATCGGTCGA,1.22 log2 normalized intensity
6,GGAGACCTGAAACTAGACCAAGAAGACTTTGCCTAGGGAGATTAGAGTATCGGTCGA,-0.974 log2 normalized intensity
7,GTGGACTTTGCCTGCCCATCCCGTGGACTCGCCTAGGGAGATTAGAGTATCGGTCGA,3.88 log2 normalized intensity
8,AGCTGGACTTTGAACTTCATGTGTGGTGCAGCCTAGGGAGATTAGAGTATCGGTCGA,6.21 log2 normalized intensity
9,CAGTACTGAAACATGCCTATGACCGAGGGTGCCTAGGGAGATTAGAGTATCGGTCGA,0.809 log2 normalized intensity
10,CTTCTCCGCGGCGGGCCCTCGACCTTTGCCGCCTAGGGAGATTAGAGTATCGGTCGA,5.07 log2 normalized intensity
11,CTGGGCCCTGCCTGACCTGCCCTTTGTCCCGCCTAGGGAGATTAGAGTATCGGTCGA,6.28 log2 normalized intensity
12,TCCTGGAACTCTGACCTTTGCCCCCAGCCTGCCTAGGGAGATTAGAGTATCGGTCGA,9.67 log2 normalized intensity
13,CTTTAGCACCTTCATCCAAAGATGACCTTTGCCTAGGGAGATTAGAGTATCGGTCGA,7.62 log2 normalized intensity
14,TTGAAAGTTTGGTGGACTTTGGCCGTGAAGGCCTAGGGAGATTAGAGTATCGGTCGA,6.79 log2 normalized intensity
15,AGGAATGAGACATGAATCCATCCCACCTCAGCCTAGGGAGATTAGAGTATCGGTCGA,-0.775 log2 normalized intensity
16,ACGTCAGAACTGTCCTTTAACCTCCCTGCAGCCTAGGGAGATTAGAGTATCGGTCGA,1.99 log2 normalized intensity
17,CCCTTTGGCCTTTCTAATTATTTACAGGGAGCCTAGGGAGATTAGAGTATCGGTCGA,0.82 log2 normalized intensity
18,GGGGTCTGGTTTCTAGGTAGATAAGGGAGTGCCTAGGGAGATTAGAGTATCGGTCGA,1.29 log2 normalized intensity
19,CTTTTGGTATGCAAGGCATGGTGCTTCGCAGCCTAGGGAGATTAGAGTATCGGTCGA,1.26 log2 normalized intensity
20,TGAGACTTTGGACTTTTGAACTAAGGCTGGGCCTAGGGAGATTAGAGTATCGGTCGA,4.72 log2 normalized intensity
21,GGCCCATTTTCCCATGGTCTGTAGAAGGCGGCCTAGGGAGATTAGAGTATCGGTCGA,0.306 log2 normalized intensity
22,CGGGTCAGCAGGGCACCGCCTCCACACCCCGCCTAGGGAGATTAGAGTATCGGTCGA,1.59 log2 normalized intensity

row,Sequence,binding signal
1,ACAGCTAGTCTAGACTTTGCTTTCTTGGAGGCCTAGGGAGATTAGAGTATCGGTCGA,1.24 log2 normalized intensity
2,CCTTTGGACTGTGACCCCACCTCTCAGACAGCCTAGGGAGATTAGAGTATCGGTCGA,4.83 log2 normalized intensity
3,AGATCATCCTGCAGTTCCTGATCTTTGACCGCCTAGGGAGATTAGAGTATCGGTCGA,7.04 log2 normalized intensity
4,TCTTCCTTTCTATCAGCTCTCCGTGGACTTGCCTAGGGAGATTAGAGTATCGGTCGA,3.08 log2 normalized intensity
5,GTCCACACATTCCTAGACCTTTGACCTTTAGCCTAGGGAGATTAGAGTATCGGTCGA,8.13 log2 normalized intensity
6,AAGGATCAAGGACCTGCTCTGGGGCTACCTGCCTAGGGAGATTAGAGTATCGGTCGA,-0.978 log2 normalized intensity
7,ACTTTGACCTTGTTTTCAATGACTACCTGTGCCTAGGGAGATTAGAGTATCGGTCGA,1.84 log2 normalized intensity
8,GTCCCAGTAGATAACTTCAAGGAGCTCGGCGCCTAGGGAGATTAGAGTATCGGTCGA,-0.627 log2 normalized intensity
9,GTTGAGGAGTTTGTACTTTATCCTACAAGGGCCTAGGGAGATTAGAGTATCGGTCGA,2.25 log2 normalized intensity
10,GCAGTGAGGGTGGGTTCAAAGGTCAGAAAAGCCTAGGGAGATTAGAGTATCGGTCGA,7.95 log2 normalized intensity
11,CTTCTGTTCAGGAGTTGTCTGTCCAGTTCAGCCTAGGGAGATTAGAGTATCGGTCGA,1.56 log2 normalized intensity
12,ATCCCGTGGACTTTGCCTGCCCATCCCGTGGCCTAGGGAGATTAGAGTATCGGTCGA,3.13 log2 normalized intensity
13,ACCAGCGTAATTCTGGCTCTTTGAGTGGTTGCCTAGGGAGATTAGAGTATCGGTCGA,0.76 log2 normalized intensity
14,GATACAACGGTTCAAAGGACAGACTTTGGAGCCTAGGGAGATTAGAGTATCGGTCGA,3.39 log2 normalized intensity
15,CCTCTCTCTCTCTCTCTCACACACACACACGCCTAGGGAGATTAGAGTATCGGTCGA,2.09 log2 normalized intensity
16,GTTACCTTGGGGTCAAAGTACATCCCCTAAGCCTAGGGAGATTAGAGTATCGGTCGA,6.4 log2 normalized intensity
17,GAGGGTGGGTTCAAAGGTCAGAAAAAGCTGGCCTAGGGAGATTAGAGTATCGGTCGA,6.66 log2 normalized intensity
18,GAGGCAGCAAGGTCAAAGTGCGTCCTGTGGGCCTAGGGAGATTAGAGTATCGGTCGA,3.92 log2 normalized intensity
19,GATGTTTAGCTATCAGTGTTGACCTCTGGAGCCTAGGGAGATTAGAGTATCGGTCGA,5.32 log2 normalized intensity
20,TTTCATCTTCTTAGCCTTTGAACCCCACACGCCTAGGGAGATTAGAGTATCGGTCGA,4.78 log2 normalized intensity
21,TTCCCTCATGATTTAGTAAGTTCAAGAAGAGCCTAGGGAGATTAGAGTATCGGTCGA,0.956 log2 normalized intensity
22,ACTGTAACCTTTGCCCCCCTGGGCTCAAGCGCCTAGGGAGATTAGAGTATCGGTCGA,5.81 log2 normalized intensity

row,Sequence,binding signal
1,GCTGGAACTCCTCCGGTCAAGATCAAGTGGGCCTAGGGAGATTAGAGTATCGGTCGA,0.207 log2 normalized intensity
2,CTCCTGTTTGTATTCCTTGTCCTTGACCCTGCCTAGGGAGATTAGAGTATCGGTCGA,4.35 log2 normalized intensity
3,TCAGGCACAGCTCGACCTTTGACCTTCGGCGCCTAGGGAGATTAGAGTATCGGTCGA,10.2 log2 normalized intensity
4,ATTCCTAAGTTCCAAAGGCCATCCACATTCGCCTAGGGAGATTAGAGTATCGGTCGA,1.84 log2 normalized intensity
5,ATTTGAGGGTGACACTGCTCTCTCCAGGGGGCCTAGGGAGATTAGAGTATCGGTCGA,-0.738 log2 normalized intensity
6,GAATGCAACCACACCAACATGGACTTTGTCGCCTAGGGAGATTAGAGTATCGGTCGA,6.09 log2 normalized intensity
7,TTAGCCCAGTGAGACCCATTTTGGACTTTGGCCTAGGGAGATTAGAGTATCGGTCGA,6.34 log2 normalized intensity
8,ACACAAACTATGACCTTTGAAACTTACATTGCCTAGGGAGATTAGAGTATCGGTCGA,5.64 log2 normalized intensity
9,TCTGAAAAAAGCTATCATTTGTCACTTGGAGCCTAGGGAGATTAGAGTATCGGTCGA,1.38 log2 normalized intensity
10,AACGGTTCAAAGGACAGACTTTGGACCTGGGCCTAGGGAGATTAGAGTATCGGTCGA,7.15 log2 normalized intensity
11,ACCTTTGCCCTGGATCTTGAAGCAGAAAACGCCTAGGGAGATTAGAGTATCGGTCGA,1.58 log2 normalized intensity
12,TTTGAAGTTTAGAGATGCCTATAGGGTCTTGCCTAGGGAGATTAGAGTATCGGTCGA,0.736 log2 normalized intensity
13,GACCAGGTTGTGAGGGAGGGCACAGGCAACGCCTAGGGAGATTAGAGTATCGGTCGA,-0.298 log2 normalized intensity
14,CATTGACTTTGCCTTTTGGCTAAAGTCCAAGCCTAGGGAGATTAGAGTATCGGTCGA,4.16 log2 normalized intensity
15,ACACACAATAAGGACTTTGGACCGTCTTGTGCCTAGGGAGATTAGAGTATCGGTCGA,7.27 log2 normalized intensity
16,GGGTGGGGTGCTGCCTTTCCTGTGACTTTTGCCTAGGGAGATTAGAGTATCGGTCGA,1.74 log2 normalized intensity
17,CCCATCGACCTTTGCTCCCGACTCTGAGGCGCCTAGGGAGATTAGAGTATCGGTCGA,5.07 log2 normalized intensity
18,ATGTGGGGCGTGTGTTAGACTTTGGACCTGGCCTAGGGAGATTAGAGTATCGGTCGA,8.86 log2 normalized intensity
19,TCTGCAAACACCCCTCCCCCACACAGACAAGCCTAGGGAGATTAGAGTATCGGTCGA,5.01 log2 normalized intensity
